# PubChem BioAssay AID449764 (Southern Research Specialized Biocontainment Screening …, 2010)
# Out of some 2,300 compounds screened, about 1,700 (74%) were called active. So high a share suggests a set chosen from earlier hits. This is one part of the list. Results with a measured potency or affinity are listed apart. A number with no mark means an inactive call. How the calls were made is not given here.
# Assay: Confirmatory growth inhibition assay, Mycobacterium tuberculosis H37Rv, absence of glycerol (AID 449764);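 further: growth read after 7 days of incubation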
# Conditions: no glycerol; series mostly up to 100 µM; inhibition: at the top concentration
row,Compound,inhibition [%]
1,O=S(=O)(c1ccc(Oc2ccc3oc4ccccc4c3c2)nc1)N1CCCC1,-0.11
2,COc1ccc(-c2cc(O)cc(O)c2)cc1,-6.99
3,CCCCCCOc1ccc(/C=C/C(=O)N2CCOCC2)cc1OC,3.43
4,CCCCOC1CC(c2ccc(OCc3ccc(OC)cc3)c(OC)c2)N(C)O1 (stereo unspecified),7.75
5,O=[N+]([O-])/C=C/c1cn(Cc2ccccc2)c2ccccc12,16.7
6,Oc1ccc(/C=N/n2c3ccccc3c3ccccc32)cc1,8.46
7,Fc1cc(F)cc(Nc2nc(Cl)nc(NC3CCCC3)n2)c1,-2.21
8,Cc1ccc(Nc2nc(N)c([N+](=O)[O-])c(N3CCCC(C)C3)n2)cc1C (stereo unspecified),10.2
9,COc1ccc(N/C(=C2\CCCC2=O)C2CCCCC2)cc1,8.32
10,COc1ccc(NC(=O)ON=C2c3ccccc3-c3ccccc32)cc1,5.91
11,CC(C)(C)c1ccc(-c2nc3[nH]c(=O)cc(NC(=O)c4ccco4)n3n2)cc1,-2.11
12,Cc1ccccc1C(=O)Nc1ccccc1C(=O)NCC(C)C,-7.13
13,O=C1NCCC/C1=N\Nc1ccc(Br)cc1,-6.4
14,COc1ccccc1N1CCN(c2ccc(-c3ccccc3)nn2)CC1,2.99
15,CN1CCN(/N=C/c2c3ccccc3c(Cl)c3ccccc23)CC1,7.76
16,COc1cc(C)ccc1OCCOc1c(C)cc(Cl)cc1Cl,14.7
17,O=c1oc(-c2ccccc2[N+](=O)[O-])nc2ccccc12,4.79
18,Cc1noc2ncnc(Sc3ccc(Cl)cc3)c12,-1.06
19,O/N=C/c1cn(-c2ccc(Cl)cc2)nn1,-16.6
20,Cc1ccc(Cl)cc1NC(=O)CN1CCN(S(=O)(=O)N2CCOCC2)CC1,0.89
21,CN1CCN(c2ccc(C(=O)c3cn(-c4ccc(F)c(Cl)c4)nn3)cc2)CC1,3.46
22,Cc1ccc2[nH]c3c(c2c1)CN(C(=O)CN1CCN(c2ccccn2)CC1)CC3,10.3
23,CCCCNC(=O)Nc1nnc(-c2ccc(OCC)cc2)o1,4.04

row,Compound,inhibition [%]
1,COc1cc(CNC(=O)CCCCCCC(C)C)ccc1O,22.9
2,CN(C)C=Nc1ccc2nn(-c3ccccc3)nc2c1,-12.8
3,O=C(Nc1ccc(Cl)cc1)N(Cc1nc2ccccc2c(=O)[nH]1)Cc1cccs1,-0.82
4,CCOc1ccc(N/C(C)=C/C(=O)c2ccc3c(c2)OCCO3)cc1,-1.38
5,Cc1[nH]nc(SCC(=O)NCc2ccccc2)c1[N+](=O)[O-],3.69
6,CCC(C)n1c(NC(=O)c2ccccc2)c(C#N)c2nc3ccccc3nc21 (stereo unspecified),8.82
7,COc1ccc(-c2oc3ccc(-c4ccc(OC)nc4)cc3c2C#CC2(O)CCCCC2)cc1,7.76
8,Cc1cc(=O)oc2cc(OC(=O)C3CCN(C(=O)c4ccc(F)cc4)CC3)ccc12,-1.62
9,CC12CN3CCN(CC(C3)/C1=N\NC(=O)Nc1cccc(Cl)c1)C2,5.72
10,Cc1ccccc1-c1nc(CN2CCC(C(=O)NCCC3=CCCCC3)CC2)c(C)o1,4.01
11,Cc1ccc2nc(SCC(=O)Nc3ccc4c(c3)CCC4)[nH]c2c1,5.82
12,CCCc1cc2c(cc1NC(=O)c1ccccc1Cl)OCO2,7.35
13,Cc1sc2nc3c4ccccc4c(NCc4ccco4)nn3c(=O)c2c1C,-4.52
14,Cc1ccc(C2CN(C)C3(C(=O)Nc4ccccc43)C23COc2ccccc2C3=O)cc1 (stereo unspecified),-10.1
15,CCOc1ccc(N=c2scc(-c3ccccc3)n2CCO)cc1,-0.96
16,CC1(C)OC(=O)C(=NNc2ccc(Cl)cc2)C(=O)O1,9.09
17,Cc1cccc(CSc2nc3c(c(-c4cccs4)c2C#N)CN(C)CC3)c1,5.32
18,CC1(C)CC(=O)c2c(O)cc(OCc3ccc(Br)cc3)cc2O1,27.8
19,COC(=O)C(Cc1ccc(OC(=O)c2ccc(C(F)(F)F)cc2)cc1)N1Cc2ccccc2C1=O (stereo unspecified),5.41
20,O=C(CNC(=O)c1ccc(Cl)cc1)c1ccc(Cl)cc1,4.82
21,Cc1ccsc1/C=N/Nc1ccc(F)cc1F,-13.4
22,CCOC(=O)c1ccc(N=Cc2nc3ccccc3n2C)cc1,-0.5
23,CC1(C)CC(=O)c2cc(C(=O)NNc3ccccc3)c(=O)n(-c3ccccc3)c2C1,1.32

row,Compound,inhibition [%]
1,Cn1cnnc1SCc1ccc(-c2ccc(Br)cc2)o1,3.16
2,O=C(Nc1ccc(CN2CCOCC2)cc1)c1ccc(-c2cc(Cl)ccc2Cl)o1,13.3
3,CCOC(=O)c1ccc(N=C2S/C(=C\c3cc(C)n(-c4cccnc4)c3C)C(=O)N2C)cc1,-1.19
4,O=C(COC(=O)C1CC2CCCC(C1)C2=O)NNC(=O)c1ccccc1F (stereo unspecified),6.77
5,C(=C\c1ccccc1)/C=N/Nc1nc2ccccc2s1,16.2
6,CC1(c2ccc(Cl)c(Cl)c2)NC(=S)N2C1NC(=S)N2c1ccccc1 (stereo unspecified),8.16
7,CC(=O)Oc1c(C)cc(Cl)cc1C(=O)Nc1ccc([N+](=O)[O-])cc1Cl,-3.94
8,CCCc1nc2oc(C(=O)OCC)c(N)c2c2c1COC(C)(C)C2,9.84
9,O=C1c2ccccc2C(=O)N1Nc1ccccc1,-0.14
10,COc1ccc(-c2nc(NC(=O)c3[nH]c(C)c(C(C)=O)c3C)sc2C)cc1,0.11
11,CCc1noc(C)c1C(=O)Nc1nc(-c2ccc(F)cc2)c(C)s1,-3.73
12,CCOC(=O)c1ccc(Nc2cc3ccccc3c(=O)[nH]2)cc1,5.75
13,CCCCOP(=O)(OCCCC)C(Nc1ccc(C(=O)OCC)cc1)c1ccncc1 (stereo unspecified),7.49
14,Cc1ccc(C)c2nc(N3CCCC3)c(C#N)cc12,1.81
15,N=c1c(C(=O)NC2CCCCC2)cc2c(=O)n3ccccc3nc2n1Cc1ccc(F)cc1,-0.07
16,Cc1ccc(S(=O)(=O)CNC(=S)c2ccc3ccccc3c2)cc1,12.2
17,O=C(NC1CCCCCC1)c1ccccc1-c1ccccc1,2.75
18,CCOC(=O)N1CCN(C(=O)COC(=O)C2CCN(S(=O)(=O)c3c(Cl)cccc3Cl)CC2)CC1,-0.31
19,CCOc1ccccc1NC(=O)C12CC3CC(C1)CC(c1ccc(C)cc1)(C3)C2,3.63
20,COC(=O)CNC(=O)CSc1nc2sc(-c3ccccc3)cc2c(=O)n1-c1ccccc1,9.12
21,CCOc1ccc(-c2nn3c(-c4ccccc4)nnc3s2)cc1,-10.9
22,Cc1ccccc1-c1nc2cc(N)ccc2o1,-20
23,CCCCCCCCCCCCCCCC(=O)NCCO,-3.35

row,Compound,inhibition [%]
1,CCCCCCCCCCNC(=O)C(=O)Nc1ccccn1,-1.26
2,O=C(/C=C/c1ccco1)Nc1cccc(-c2nc3ccccc3[nH]2)c1,13.6
3,N/C(Cc1ccc([N+](=O)[O-])cc1)=N\OC(=O)c1ccc2ccccc2c1,-1.93
4,COc1ccc(OC(=O)c2cc3cc(Cl)ccc3oc2=O)cc1,-0.49
5,Cc1cccc(C)c1OCC(=O)Nc1cccc(-c2nnc(-c3ccccc3)o2)c1,9.51
6,O=C(Nc1nc2c(s1)CCCC2)c1cc(-c2ccc3c(c2)OCO3)nc2ccccc12,0.44
7,Cc1cc(N2CCN(C(=O)Nc3ccccc3C#N)CC2)c2ccccc2n1,5.5
8,COc1ccc(N=N/C(=C\O)C(=O)c2cccs2)cc1,-1.6
9,CCOCCCNS(=O)(=O)c1ccc(NC(=O)N2c3ccccc3Sc3ccccc32)cc1,-3.66
10,Cc1ccc(C(=O)O/N=C(\N)c2ccc(Br)cc2)cc1C,4.69
11,COc1ccc(N=Cc2c(OC)ccc3ccccc23)cc1,-15.2
12,COc1ccc(N=Cc2c(O)cc(C)oc2=O)cc1,-5.32
13,CCOc1ccc(NC(=O)N(C2CCCCC2)C(C)c2ccncc2)cc1 (stereo unspecified),-3.13
14,CCOc1ccc(N=C(NC#N)SCC(=O)NC2CC2)cc1,3.09
15,CCOc1ccc(N=CC2=C(O)CC(c3ccco3)CC2=O)cc1 (stereo unspecified),-4.94
16,C=CCN1CC[C@]23c4c5ccc(O)c4O[C@H]2/C(=N/NC(=O)c2ccccc2)CC[C@@]3(O)[C@H]1C5,-1.3
17,COc1ccc(N=Cc2c[nH][nH]c2=O)cc1,1.31
18,Cn1c(N)c(C(=O)COC(=O)c2ccc([N+](=O)[O-])o2)c(=O)n(C)c1=O,-10.6
19,O=C(c1n[nH]c(=O)c2ccccc12)N1CCN(C2c3ccccc3-c3ccccc32)CC1,4.65
20,COCCN=C1Sc2nc3ccc(C)cc3cc2CN1Cc1ccco1,8.95
21,C#CCCc1cscc1/C=[N+](\[O-])c1ccc(C(=O)OCC)cc1,-6.58
22,O=C(O)c1ccccc1C(=O)NNc1ccc(Cl)cc1Cl,0.63
